Legend:
Experiment in all cases: log2 ratio of Biotin-Ahx-Ub-VS probe labelling (fragment/DMSO); higher = less target engagement (more negative = stronger competition), active = hit call of the paper (q ≤ 0.05, log2 ratio ≤ -1)
Details in all cases: compound concentration: 200 uM; treatment time: 3 h
USP42 = molecular target: T1, USP42 (UniProt Q9H9J4)
T1 sequence (whole entry): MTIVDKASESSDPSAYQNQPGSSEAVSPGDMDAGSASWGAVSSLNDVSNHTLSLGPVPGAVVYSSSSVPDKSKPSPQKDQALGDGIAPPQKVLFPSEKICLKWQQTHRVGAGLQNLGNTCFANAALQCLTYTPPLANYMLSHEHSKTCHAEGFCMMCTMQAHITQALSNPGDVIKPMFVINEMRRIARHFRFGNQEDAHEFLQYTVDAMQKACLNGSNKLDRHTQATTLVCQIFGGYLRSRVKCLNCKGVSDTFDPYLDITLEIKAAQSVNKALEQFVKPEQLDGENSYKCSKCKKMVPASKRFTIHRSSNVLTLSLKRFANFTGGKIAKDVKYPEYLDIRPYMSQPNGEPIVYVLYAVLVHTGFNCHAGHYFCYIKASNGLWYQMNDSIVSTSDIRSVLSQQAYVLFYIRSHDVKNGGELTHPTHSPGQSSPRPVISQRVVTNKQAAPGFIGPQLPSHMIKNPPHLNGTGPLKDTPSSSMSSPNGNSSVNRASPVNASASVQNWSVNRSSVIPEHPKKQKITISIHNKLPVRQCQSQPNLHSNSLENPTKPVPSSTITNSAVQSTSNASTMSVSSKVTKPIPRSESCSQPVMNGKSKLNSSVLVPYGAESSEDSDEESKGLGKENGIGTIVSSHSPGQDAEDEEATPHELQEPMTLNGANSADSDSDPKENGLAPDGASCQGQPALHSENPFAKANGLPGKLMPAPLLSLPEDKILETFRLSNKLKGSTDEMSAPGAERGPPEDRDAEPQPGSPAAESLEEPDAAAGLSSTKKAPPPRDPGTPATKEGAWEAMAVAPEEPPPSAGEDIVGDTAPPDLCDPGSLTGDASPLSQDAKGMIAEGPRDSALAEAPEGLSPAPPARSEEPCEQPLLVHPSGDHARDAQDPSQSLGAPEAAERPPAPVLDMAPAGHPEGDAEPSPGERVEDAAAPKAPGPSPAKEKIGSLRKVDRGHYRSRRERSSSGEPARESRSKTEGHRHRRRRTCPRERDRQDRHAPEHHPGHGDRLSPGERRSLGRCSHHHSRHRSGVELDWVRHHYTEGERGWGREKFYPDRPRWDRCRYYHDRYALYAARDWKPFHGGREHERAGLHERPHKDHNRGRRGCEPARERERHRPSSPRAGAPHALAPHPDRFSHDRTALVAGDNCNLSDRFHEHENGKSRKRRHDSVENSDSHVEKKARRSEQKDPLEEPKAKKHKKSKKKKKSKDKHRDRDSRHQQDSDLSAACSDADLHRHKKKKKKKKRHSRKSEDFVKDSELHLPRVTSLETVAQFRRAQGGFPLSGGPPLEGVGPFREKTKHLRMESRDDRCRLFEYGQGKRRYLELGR
Method in brief: (§1)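 Labelled DUBs from HEK293T lysate were NeutrAvidin-enriched, digested with LysC and trypsin, and run by diaPASEF LC-MS/MS. Before that, each 495 µg sample in Tris/CHAPS/IGEPAL buffer with protease inhibitors was treated in triplicate with fragment at 200 µM or vehicle for 3 h, then with Biotin-Ahx-Ub-VS at 0.5 µM final for 1 h. Values are average log2 ratios of fragment over vehicle by unpaired t-test, based on global-median-normalised Spectronaut label-free quantities from proteins with ≥2 unique peptides.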

USP46 = USP46 (UniProt P62068)
Method in brief: as §1

USP47 = molecular target: T2, USP47 (UniProt Q96K76)
T2 sequence (whole entry): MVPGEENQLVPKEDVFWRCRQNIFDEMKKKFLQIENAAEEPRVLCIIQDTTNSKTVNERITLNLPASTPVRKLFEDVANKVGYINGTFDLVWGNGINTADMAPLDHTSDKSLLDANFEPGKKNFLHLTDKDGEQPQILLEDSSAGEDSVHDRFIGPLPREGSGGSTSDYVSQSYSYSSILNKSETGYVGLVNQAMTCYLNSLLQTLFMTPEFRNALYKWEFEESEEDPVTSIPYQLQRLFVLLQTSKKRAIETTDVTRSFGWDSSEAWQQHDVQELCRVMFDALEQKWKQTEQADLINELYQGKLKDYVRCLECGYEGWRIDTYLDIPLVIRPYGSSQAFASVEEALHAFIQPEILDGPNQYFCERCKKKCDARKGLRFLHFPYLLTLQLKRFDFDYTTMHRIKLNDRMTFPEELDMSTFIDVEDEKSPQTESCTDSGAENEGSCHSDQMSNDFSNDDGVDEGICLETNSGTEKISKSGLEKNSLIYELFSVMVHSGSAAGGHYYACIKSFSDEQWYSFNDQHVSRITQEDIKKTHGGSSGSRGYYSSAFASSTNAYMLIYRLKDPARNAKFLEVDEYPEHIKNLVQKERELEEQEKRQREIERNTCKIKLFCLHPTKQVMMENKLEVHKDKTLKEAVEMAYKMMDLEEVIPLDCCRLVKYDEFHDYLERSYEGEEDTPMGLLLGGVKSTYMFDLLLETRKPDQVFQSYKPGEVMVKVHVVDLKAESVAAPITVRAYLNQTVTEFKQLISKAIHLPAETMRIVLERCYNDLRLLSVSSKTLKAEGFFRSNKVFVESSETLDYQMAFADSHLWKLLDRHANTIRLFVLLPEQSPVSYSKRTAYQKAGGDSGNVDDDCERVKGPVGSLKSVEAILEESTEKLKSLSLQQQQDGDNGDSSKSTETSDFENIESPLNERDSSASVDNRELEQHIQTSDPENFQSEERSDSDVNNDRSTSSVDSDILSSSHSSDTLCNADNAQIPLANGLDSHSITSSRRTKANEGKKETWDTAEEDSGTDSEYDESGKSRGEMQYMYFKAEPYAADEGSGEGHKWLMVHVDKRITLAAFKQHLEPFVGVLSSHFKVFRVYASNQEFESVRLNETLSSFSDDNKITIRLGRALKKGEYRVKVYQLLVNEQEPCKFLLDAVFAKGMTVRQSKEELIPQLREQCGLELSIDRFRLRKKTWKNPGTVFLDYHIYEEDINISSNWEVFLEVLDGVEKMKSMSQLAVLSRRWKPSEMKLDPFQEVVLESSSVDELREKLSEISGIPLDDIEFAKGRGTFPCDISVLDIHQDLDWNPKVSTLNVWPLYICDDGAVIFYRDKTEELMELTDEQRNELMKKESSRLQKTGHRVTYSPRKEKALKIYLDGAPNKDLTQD
Method in brief: as §1

USP48 = molecular target: T3, USP48 (UniProt Q86UV5)
T3 sequence (whole entry): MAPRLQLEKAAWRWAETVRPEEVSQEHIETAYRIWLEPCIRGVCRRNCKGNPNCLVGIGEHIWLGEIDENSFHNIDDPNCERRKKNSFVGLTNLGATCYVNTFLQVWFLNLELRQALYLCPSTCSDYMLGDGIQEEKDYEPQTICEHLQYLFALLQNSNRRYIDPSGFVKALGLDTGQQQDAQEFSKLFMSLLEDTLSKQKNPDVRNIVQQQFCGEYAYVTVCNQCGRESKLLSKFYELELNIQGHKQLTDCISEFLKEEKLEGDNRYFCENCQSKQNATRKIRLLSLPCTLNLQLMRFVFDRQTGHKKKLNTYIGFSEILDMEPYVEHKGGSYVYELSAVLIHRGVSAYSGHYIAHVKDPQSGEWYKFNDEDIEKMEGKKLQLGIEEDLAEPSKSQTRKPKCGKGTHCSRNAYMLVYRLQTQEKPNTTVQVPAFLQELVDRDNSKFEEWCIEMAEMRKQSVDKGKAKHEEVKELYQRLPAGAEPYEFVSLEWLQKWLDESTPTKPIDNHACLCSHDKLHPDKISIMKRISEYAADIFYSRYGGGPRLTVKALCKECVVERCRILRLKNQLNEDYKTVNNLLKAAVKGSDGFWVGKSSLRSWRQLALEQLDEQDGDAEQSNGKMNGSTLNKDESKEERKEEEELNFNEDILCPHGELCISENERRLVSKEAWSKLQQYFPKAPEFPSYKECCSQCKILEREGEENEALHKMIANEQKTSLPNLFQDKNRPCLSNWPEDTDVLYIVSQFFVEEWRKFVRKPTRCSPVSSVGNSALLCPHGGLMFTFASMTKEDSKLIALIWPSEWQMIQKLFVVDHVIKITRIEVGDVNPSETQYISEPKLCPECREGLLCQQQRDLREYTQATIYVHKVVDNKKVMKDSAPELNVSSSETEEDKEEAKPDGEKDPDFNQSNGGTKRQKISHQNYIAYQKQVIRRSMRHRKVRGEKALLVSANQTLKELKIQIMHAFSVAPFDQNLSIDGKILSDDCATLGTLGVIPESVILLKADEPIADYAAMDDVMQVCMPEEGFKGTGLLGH
Method in brief: as §1

USP5 = molecular target: T4, USP5 (UniProt P45974)
T4 sequence (whole entry): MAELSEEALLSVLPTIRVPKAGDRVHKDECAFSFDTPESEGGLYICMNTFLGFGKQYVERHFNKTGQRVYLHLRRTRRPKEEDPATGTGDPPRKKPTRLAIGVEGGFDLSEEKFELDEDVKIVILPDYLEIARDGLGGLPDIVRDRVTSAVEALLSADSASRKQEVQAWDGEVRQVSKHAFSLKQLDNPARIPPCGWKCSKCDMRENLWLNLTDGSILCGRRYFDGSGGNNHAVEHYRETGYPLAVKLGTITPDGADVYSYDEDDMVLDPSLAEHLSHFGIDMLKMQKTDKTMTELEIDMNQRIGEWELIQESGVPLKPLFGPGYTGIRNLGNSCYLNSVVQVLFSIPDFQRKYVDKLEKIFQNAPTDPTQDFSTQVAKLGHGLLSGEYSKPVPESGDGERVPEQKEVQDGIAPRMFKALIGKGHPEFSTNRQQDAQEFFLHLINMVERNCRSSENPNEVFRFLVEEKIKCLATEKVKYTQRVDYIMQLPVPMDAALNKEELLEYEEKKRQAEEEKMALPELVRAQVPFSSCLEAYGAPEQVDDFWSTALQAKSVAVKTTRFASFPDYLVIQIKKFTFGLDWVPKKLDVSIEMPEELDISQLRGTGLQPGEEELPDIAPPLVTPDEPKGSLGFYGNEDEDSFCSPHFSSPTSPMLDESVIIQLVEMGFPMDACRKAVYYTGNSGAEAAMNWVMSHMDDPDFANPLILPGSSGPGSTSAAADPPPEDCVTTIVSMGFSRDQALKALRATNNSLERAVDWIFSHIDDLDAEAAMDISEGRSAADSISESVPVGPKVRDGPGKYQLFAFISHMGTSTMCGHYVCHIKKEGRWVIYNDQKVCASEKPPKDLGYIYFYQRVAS
Method in brief: as §1

USP54 = USP54 (UniProt Q70EL1)
Method in brief: as §1

USP7 = USP7 (UniProt Q93009)
Method in brief: as §1

USP8 = molecular target: T5, USP8 (UniProt P40818)
T5 sequence (whole entry): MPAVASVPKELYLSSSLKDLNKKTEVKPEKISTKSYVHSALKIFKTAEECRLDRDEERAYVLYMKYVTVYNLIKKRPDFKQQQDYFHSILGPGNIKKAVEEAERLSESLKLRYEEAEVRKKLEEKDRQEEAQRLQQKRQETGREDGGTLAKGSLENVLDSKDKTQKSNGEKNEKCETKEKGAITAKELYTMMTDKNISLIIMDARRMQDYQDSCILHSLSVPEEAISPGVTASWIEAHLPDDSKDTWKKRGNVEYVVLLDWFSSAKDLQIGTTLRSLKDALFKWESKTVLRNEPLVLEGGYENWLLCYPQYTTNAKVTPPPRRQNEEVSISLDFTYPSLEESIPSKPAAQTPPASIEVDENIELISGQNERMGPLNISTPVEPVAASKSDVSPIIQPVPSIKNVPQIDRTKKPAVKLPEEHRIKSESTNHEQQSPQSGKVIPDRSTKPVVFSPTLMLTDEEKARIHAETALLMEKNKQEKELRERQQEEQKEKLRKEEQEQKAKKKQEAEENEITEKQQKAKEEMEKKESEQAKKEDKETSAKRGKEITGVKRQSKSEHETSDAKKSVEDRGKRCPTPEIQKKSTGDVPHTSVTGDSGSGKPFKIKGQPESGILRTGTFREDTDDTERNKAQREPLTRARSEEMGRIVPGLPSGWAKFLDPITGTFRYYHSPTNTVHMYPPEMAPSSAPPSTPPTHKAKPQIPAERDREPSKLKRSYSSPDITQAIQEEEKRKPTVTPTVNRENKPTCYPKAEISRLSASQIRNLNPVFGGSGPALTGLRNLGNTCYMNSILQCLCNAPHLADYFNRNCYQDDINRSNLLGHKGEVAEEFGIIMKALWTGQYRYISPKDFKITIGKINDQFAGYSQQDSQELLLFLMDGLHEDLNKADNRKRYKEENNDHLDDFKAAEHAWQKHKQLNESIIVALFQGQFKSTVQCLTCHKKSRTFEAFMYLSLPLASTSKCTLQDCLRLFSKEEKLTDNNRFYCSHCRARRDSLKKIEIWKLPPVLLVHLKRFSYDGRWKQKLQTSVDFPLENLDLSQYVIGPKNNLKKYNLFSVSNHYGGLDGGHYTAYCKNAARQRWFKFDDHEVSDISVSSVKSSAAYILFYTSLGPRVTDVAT
Method in brief: as §1

Measured: log2 ratio of Biotin-Ahx-Ub-VS probe labelling

Sequence of USP7 (Q93009 whole entry, looked up): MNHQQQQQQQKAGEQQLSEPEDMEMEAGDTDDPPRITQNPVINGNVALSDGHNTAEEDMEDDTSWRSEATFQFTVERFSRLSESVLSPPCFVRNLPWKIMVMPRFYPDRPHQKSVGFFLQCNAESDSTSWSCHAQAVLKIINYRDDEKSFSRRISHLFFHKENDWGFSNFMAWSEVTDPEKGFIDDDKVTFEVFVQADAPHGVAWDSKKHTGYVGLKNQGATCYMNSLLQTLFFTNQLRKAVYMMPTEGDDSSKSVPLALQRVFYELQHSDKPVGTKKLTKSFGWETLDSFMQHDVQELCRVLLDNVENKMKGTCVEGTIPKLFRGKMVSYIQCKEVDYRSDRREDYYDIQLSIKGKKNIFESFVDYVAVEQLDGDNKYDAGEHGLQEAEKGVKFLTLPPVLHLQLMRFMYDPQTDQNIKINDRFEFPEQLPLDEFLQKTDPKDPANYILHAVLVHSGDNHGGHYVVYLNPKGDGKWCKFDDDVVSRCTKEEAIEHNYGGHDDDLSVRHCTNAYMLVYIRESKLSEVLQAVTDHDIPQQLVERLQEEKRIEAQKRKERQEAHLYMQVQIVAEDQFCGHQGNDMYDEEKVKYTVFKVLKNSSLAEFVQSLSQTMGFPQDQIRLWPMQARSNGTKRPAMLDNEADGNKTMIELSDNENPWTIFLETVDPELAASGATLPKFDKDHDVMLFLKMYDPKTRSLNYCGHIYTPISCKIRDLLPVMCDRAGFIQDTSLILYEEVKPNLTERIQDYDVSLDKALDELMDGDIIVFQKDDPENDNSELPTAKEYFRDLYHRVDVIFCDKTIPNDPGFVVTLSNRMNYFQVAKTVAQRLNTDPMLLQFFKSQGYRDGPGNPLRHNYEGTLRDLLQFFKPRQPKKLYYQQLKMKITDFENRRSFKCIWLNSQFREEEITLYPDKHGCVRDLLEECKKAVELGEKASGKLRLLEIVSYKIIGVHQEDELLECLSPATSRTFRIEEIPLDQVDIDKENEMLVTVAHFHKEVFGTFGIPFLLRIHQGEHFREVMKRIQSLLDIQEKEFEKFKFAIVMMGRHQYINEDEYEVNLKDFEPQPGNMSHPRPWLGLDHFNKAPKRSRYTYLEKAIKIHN
Sequence of USP46 (P62068 whole entry): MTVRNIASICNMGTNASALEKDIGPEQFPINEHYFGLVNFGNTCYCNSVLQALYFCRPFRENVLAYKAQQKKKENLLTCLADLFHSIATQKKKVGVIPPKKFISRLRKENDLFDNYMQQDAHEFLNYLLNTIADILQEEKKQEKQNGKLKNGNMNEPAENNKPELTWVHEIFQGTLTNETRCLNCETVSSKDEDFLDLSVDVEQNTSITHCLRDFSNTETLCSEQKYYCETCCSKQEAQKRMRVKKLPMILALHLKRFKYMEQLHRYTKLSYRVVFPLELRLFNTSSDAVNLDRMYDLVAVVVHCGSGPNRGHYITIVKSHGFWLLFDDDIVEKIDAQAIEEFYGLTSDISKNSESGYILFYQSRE
Sequence of USP54 (Q70EL1 whole entry): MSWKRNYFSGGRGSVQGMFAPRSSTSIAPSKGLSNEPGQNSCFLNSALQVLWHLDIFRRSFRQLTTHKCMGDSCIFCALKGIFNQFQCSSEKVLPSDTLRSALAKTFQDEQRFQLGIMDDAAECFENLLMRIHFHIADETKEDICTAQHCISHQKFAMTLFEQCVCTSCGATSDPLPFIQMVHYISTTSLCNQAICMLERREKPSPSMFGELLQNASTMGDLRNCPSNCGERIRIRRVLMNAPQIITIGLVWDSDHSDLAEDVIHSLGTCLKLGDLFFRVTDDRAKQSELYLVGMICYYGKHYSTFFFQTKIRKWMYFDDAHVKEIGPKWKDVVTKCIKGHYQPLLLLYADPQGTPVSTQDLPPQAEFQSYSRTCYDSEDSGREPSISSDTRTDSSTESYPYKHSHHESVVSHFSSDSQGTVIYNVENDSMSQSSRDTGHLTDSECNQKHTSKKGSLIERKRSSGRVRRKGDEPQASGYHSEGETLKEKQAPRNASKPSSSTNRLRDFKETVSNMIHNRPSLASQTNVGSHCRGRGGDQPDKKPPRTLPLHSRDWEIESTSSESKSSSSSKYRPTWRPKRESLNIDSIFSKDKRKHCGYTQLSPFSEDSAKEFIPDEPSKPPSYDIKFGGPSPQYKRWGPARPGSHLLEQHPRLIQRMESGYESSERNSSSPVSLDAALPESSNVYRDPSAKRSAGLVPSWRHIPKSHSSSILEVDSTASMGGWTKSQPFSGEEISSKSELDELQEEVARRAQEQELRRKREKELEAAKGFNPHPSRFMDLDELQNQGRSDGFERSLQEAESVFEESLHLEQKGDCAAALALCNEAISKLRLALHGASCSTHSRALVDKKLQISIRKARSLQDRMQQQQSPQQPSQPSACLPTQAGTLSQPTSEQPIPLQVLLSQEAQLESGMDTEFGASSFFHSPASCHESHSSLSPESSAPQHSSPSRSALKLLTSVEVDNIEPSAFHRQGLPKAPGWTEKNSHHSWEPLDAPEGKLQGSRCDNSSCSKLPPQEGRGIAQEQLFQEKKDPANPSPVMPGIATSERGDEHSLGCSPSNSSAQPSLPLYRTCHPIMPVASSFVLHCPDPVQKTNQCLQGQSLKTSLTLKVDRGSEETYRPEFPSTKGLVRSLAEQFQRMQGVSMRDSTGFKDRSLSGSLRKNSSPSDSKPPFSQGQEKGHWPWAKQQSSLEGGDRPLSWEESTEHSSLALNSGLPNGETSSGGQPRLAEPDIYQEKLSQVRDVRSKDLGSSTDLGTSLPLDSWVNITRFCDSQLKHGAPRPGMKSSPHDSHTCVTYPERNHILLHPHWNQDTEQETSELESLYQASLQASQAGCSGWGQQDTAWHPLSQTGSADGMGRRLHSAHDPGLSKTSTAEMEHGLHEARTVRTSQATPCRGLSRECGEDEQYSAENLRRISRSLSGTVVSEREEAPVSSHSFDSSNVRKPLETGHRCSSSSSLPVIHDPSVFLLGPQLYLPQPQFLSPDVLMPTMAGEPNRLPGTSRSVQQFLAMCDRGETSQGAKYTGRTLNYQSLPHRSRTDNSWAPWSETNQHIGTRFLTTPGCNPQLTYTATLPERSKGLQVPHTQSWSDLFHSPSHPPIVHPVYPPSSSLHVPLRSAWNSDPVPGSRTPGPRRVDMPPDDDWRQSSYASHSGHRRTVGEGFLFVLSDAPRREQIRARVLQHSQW

O=C(O)C1Cc2ccccc2CN1C(=O)CCl (stereo not drawn)
inactive: USP42 -0.449 | USP46 -0.111 | USP47 -0.301 | USP48 -0.543 | USP5 -0.0229 | USP54 0.788 | USP7 -0.333 | USP8 -0.283

Source: the supplement of paper PMC11732987, “Enantioselective OTUD7B fragment discovery through chemoproteomics screening and high-throughput optimisation” (Communications Chemistry, 2025)
